26 molecules from PubChem BioAssay AID743314 (Broad Institute, 2014) can be followed below.

Each structure is given as a SMILES string. Potency and affinity values are given separately. Results filed as inconclusive are left out. Where a call stands in place of a potency, no number is given. The source made the active and inactive calls.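 How the source made its calls: active means fitted half-maximal concentration no higher than twice the top tested dose, in every repeat run; inconclusive means repeat runs disagree, poor fit, or flat partial inhibition; inactive means the rest.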

For the assay, the target named is Endoplasmic reticulum aminopeptidase 1 (Homo sapiens) (UniProt Q9NZ08). The experiment in a line: ERAP1 aminopeptidase inhibitors, dose response, biochemical, cherry-pick, set 2, plate reader (AID 743314). Conditions: Recombinant ERAP1, Leu-AMC fluorescence, 60 min; series mostly up to 11 µM.
Sequence of Endoplasmic reticulum aminopeptidase 1 (Homo sapiens) (Q9NZ08 whole entry, looked up): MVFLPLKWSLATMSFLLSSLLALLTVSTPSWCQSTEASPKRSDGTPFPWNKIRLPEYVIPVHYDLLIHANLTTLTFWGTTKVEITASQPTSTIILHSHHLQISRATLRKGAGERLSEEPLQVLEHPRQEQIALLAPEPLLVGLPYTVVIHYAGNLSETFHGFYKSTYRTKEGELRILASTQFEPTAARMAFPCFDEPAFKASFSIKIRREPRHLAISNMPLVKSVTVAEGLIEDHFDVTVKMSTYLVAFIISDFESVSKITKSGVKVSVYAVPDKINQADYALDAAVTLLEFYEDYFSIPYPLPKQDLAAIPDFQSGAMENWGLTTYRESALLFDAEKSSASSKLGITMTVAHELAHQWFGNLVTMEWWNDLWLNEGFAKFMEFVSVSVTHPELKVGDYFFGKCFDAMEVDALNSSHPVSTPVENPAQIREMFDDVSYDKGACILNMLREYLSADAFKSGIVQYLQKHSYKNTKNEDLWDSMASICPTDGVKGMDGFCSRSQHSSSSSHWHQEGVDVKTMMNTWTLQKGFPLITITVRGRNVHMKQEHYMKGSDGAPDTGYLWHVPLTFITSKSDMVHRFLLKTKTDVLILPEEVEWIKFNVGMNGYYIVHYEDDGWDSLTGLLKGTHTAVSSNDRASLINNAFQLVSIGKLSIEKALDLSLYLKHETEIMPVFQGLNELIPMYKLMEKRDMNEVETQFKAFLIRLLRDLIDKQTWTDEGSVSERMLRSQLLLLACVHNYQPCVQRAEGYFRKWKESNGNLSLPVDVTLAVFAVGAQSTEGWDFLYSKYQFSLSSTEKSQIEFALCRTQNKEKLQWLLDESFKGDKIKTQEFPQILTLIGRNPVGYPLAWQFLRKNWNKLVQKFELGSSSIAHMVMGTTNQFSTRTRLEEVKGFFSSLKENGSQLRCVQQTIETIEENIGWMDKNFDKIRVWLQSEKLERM
With `C[C@H](CO)N1C[C@H](C)[C@H](CN(C)C(=O)Nc2ccc(F)cc2)Oc2ccc(NC(=O)CCN3CCOCC3)cc2C1=O`, the outcome was inactive.
The same measure for `COc1ccc(C#Cc2cccc(-c3nc(C(=O)N4CCN(C)CC4)cc4c3[C@@H](CCO)N(S(=O)C(C)(C)C)C4)c2)cc1OC` (stereo partly specified): “inactive”; for `COc1ccc(CN(C)C[C@H]2Oc3c(NC(=O)NC4CCCCC4)cccc3C(=O)N([C@@H](C)CO)C[C@@H]2C)cc1`: “inactive”.
Consider `C[C@@H]1CCCCO[C@H](CN(C)S(=O)(=O)c2ccccc2)[C@H](C)CN([C@H](C)CO)C(=O)c2cc(NS(=O)(=O)c3ccc(Cl)cc3)ccc2O1`, for which the result was inactive.
On to `CCc1nnc(NC(=O)c2cc(S(=O)(=O)N3CCOCC3)ccc2N2CCCCC2)s1`, for which the outcome was inactive.
For the molecule `C[C@@H]1CN([C@@H](C)CO)C(=O)Cc2cc(NC(=O)Nc3cccc4ccccc34)ccc2O[C@H]1CN(C)Cc1ccc(C(=O)O)cc1`, the result was inactive.
On to `C[C@@H]1CN([C@@H](C)CO)C(=O)c2cc(-c3ccc(F)cc3)cnc2O[C@@H]1CN(C)CC1CCCCC1`, for which the outcome was inactive.
`C/C=C/c1ccc([C@H]2[C@@H](CO)N(CC3CCOCC3)C23CN(S(=O)(=O)CC)C3)cc1`: the outcome was inactive.
The value for `Cc1cc(S(=O)(=O)c2cc3ccc(O)c(C)c3oc2=O)ccc1F` was “inactive”; that for `O=C(c1ccc(F)cc1)N1CC2(C1)[C@H](c1ccccc1)[C@@H](CO)N2Cc1ccccn1` was “inactive”.
In the case of `Cc1ccc(S(=O)(=O)c2cc3ccc(O)cc3oc2=O)cc1C`, the result was inactive.
The same measure for `COc1ccc(NC(=O)Nc2ccc3c(c2)C(=O)N([C@@H](C)CO)C[C@H](C)[C@H](CN(C)Cc2ccc(C(=O)O)cc2)OCCCC[C@H](C)O3)cc1`: “inactive”.
As for `CC1CN(Cc2cc(=O)oc3cc(O)c(Cl)cc23)CC(C)O1` (stereo unspecified), the result was inactive.
For `CC(=O)N(C)C[C@H]1Oc2cc(C#CC(C)C)ccc2S(=O)(=O)N([C@@H](C)CO)C[C@H]1C`, the outcome was inactive.
The same measure for `CS(=O)(=O)N(CC(=O)N1CCOCC1)c1cccc(Cl)c1`: “inactive”.
In the case of `O=C(NCCN1CCCC1)[C@H]1[C@H](CO)[C@H]2Cn3c(cccc3=O)[C@@H]1N2C(=O)NC1CCCC1`, the outcome was inactive.
In the case of `C[C@H]1CCCCO[C@@H](CN(C)S(=O)(=O)c2cn(C)cn2)[C@@H](C)CN([C@@H](C)CO)C(=O)c2cc(NC(=O)Nc3ccccc3)ccc2O1`, the outcome was inactive.
Take `O=C(C[C@@H]1CC[C@@H]2[C@H](COC[C@@H](O)CN2C(=O)Cc2ccccc2)O1)NC1CCC1`: the result was inactive.
Take `COc1ccc(CN(C)C[C@H]2Oc3c(NC(=O)NC4CCCCC4)cccc3C(=O)N([C@@H](C)CO)C[C@H]2C)cc1`: the result was inactive.
As for `COCCN(C(=O)COC(=O)CNC(=O)c1cccs1)c1c(N)n(Cc2ccccc2)c(=O)[nH]c1=O`, the outcome was inactive.
As for `Cc1cccc2sc(N(CCCN(C)C)C(=O)c3ccc4ncsc4c3)nc12`, the outcome was inactive.
The value for `CC(OC(=O)c1cc(=O)[nH]c2ccccc12)C(=O)Nc1ccccc1F` (stereo unspecified) was “inactive”; that for `Cc1nc2cc(NC(=O)C3COc4ccccc4O3)ccc2s1` (stereo unspecified) was “inactive”; that for `COc1ccc(CN(C)C[C@H]2OCCCC[C@H](C)Oc3ccc(NC(=O)Nc4ccc(F)cc4)cc3C(=O)N([C@@H](C)CO)C[C@@H]2C)cc1` was “inactive”.
The same measure for `O=C(C[C@H]1CC[C@@H]2[C@H](COC[C@@H](O)CN2C(=O)Nc2cccc(Cl)c2)O1)N1CCCCC1`: “inactive”; for `CN1[C@H](C(=O)N2CCCCC2)[C@@H](CO)[C@@H]2Cn3c(ccc(/C=C/c4ccccc4)c3=O)[C@@H]21`: “inactive”.
